Compound activity: PubChem BioAssay, Broad Institute
Many of the other results were omitted from the sample, so hits are more common in it than they were.
IDE exosite FP: exo-site inhibitors of human IDE, primary screen, biochemical, fluorescence anisotropy, probe displacement. purified IDE, FL-6b probe fluorescence polarization; active compounds read low. z-score at 20 µM. actives 6.3% (n = 17,000);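 active means z-score of -3 or lower, meaning strong loss of probe binding signal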;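 further: His-tagged human IDE residues 42-1019 made in E. coli with 30 nM FL-6b probe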
An asterisk follows results filed as active; ! = a repeat was not active.

SMILES	IDE exosite FP
CCN(C[C@H]1[C@H](c2ccccc2)[C@H](CO)N1C(C)=O)C(=O)NC(C)C	0.62
COC(=O)c1ccc(CN2CC(=O)N3[C@H](C2)[C@@H](c2ccc(Br)cc2)[C@@H]3CO)cc1	1.4
O=C(Nc1ccccc1)N1CC(=O)N2[C@H](CO)[C@H](c3ccc(C#CC4CCCCC4)cc3)[C@@H]2C1	1.1
CNC[C@H]1OCCCC[C@@H](C)Oc2ccc(N)cc2C(=O)N([C@@H](C)CO)C[C@H]1C	1.8
COc1cccc(CN2C[C@@H]3N[C@H](C2)C3c2ccc(-c3ccccc3F)cc2)c1 (stereo partly drawn)	-5.1*!
O=C(c1cccnc1)N1CC(=O)N2[C@H](C1)[C@H](c1ccc(C#CCC3CCCC3)cc1)[C@@H]2CO	0.87
C[C@H]1CN([C@@H](C)CO)C(=O)CCCn2nncc2CO[C@@H]1CN(C)C(=O)c1cc(-c2ccccc2)on1	-1
O=C1NCCOCc2cnnn2CC[C@H]1Cc1ccc(F)cc1	0.65
CN(C)CC(=O)N1[C@H](C#N)[C@@H](c2ccc(-c3ccc(C(=O)N(C)C)cc3)cc2)[C@@H]1CO	1.7
Cc1noc(C)c1S(=O)(=O)Nc1ccc2c(c1)CC(=O)N([C@H](C)CO)C[C@@H](C)[C@H](CN(C)Cc1ccc(Oc3ccccc3)cc1)O2	-1.1
COc1cccc(-c2ccccc2[C@H]2[C@@H](C#N)N(C(=O)Cc3ccccc3)[C@@H]2CO)c1	-1.6
O=C(c1cnccn1)N1CC(=O)N2[C@H](C1)[C@H](c1ccc(C#CCc3ccccc3)cc1)[C@@H]2CO	0.6
O=C(c1cccnc1)N1CC(=O)N2[C@@H](CO)[C@H](c3ccc(-c4ccccc4F)cc3)[C@@H]2C1	0.46
Cc1ccccc1-c1ccc([C@H]2[C@@H](CO)N3CCCCN(C(=O)NC4CCCC4)C[C@@H]23)cc1	-19*
COc1ccc(S(=O)(=O)Nc2ccc3c(c2)C(=O)N([C@@H](C)CO)C[C@H](C)[C@H](CN(C)Cc2ccc(C(F)(F)F)cc2)OCCCC[C@H](C)O3)cc1	0.61
O=C(Nc1ccccc1)N1CCCCN2[C@H](CO)[C@H](c3ccc(C#Cc4ccccc4)cc3)[C@@H]2C1	-3.4*
C[C@@H](O)C#Cc1ccc([C@@H]2[C@@H](CO)N3CCCCN(C(=O)Nc4ccccc4)C[C@@H]23)cc1	-0.14
N#C[C@H]1N[C@H](CO)[C@H]1c1ccc(C#Cc2ccccc2F)cc1	-0.075
O=C(C[C@@H]1CC[C@H](NS(=O)(=O)c2ccccc2F)[C@H](CO)O1)NCCCN1CCOCC1	0.44
N#C[C@@H]1[C@H](c2ccc(C3=CCCCC3)cc2)[C@@H](CO)N1S(=O)(=O)c1cccc(F)c1	1.4
O=C(Nc1ccccc1F)N1CC(=O)N2[C@H](C1)[C@@H](c1ccc(C#CC3CCCC3)cc1)[C@@H]2CO	1.8
CCS(=O)(=O)N1CC(=O)N2[C@H](C1)[C@@H](c1ccc(C#CCC(C)C)cc1)[C@@H]2CO	4
Cc1ccccc1-c1ccc([C@@H]2[C@H](CO)N3C(=O)CN(C(=O)c4cccnc4)C[C@@H]23)cc1	-7.2*
O=C1CN(S(=O)(=O)c2ccccc2)C[C@H]2[C@@H](c3ccc(C4=CCCC4)cc3)[C@@H](CO)N12	5.4
Cc1cccc(-c2ccc([C@H]3[C@@H](CO)N4C(=O)CN(C(=O)NC5CCCCC5)C[C@@H]34)cc2)c1	-10*
SMILES	IDE exosite FP
COc1cccc(-c2ccc([C@H]3[C@H]4CN(C(=O)C5CCC5)CC(=O)N4[C@H]3CO)cc2)c1	-5.7*
CN1C(=O)c2cc(NC(=O)Cc3cccs3)ccc2OC[C@H]2O[C@@H](CC(=O)NCCCN3CCOCC3)CC[C@@H]21	-0.5
CN1C(=O)c2cc(NC(=O)Nc3ccccc3Cl)ccc2OC[C@@H]2O[C@@H](CC(=O)NCCCN3CCOCC3)CC[C@H]21	-1
CCC(=O)N1CC(=O)N2[C@H](CO)[C@H](c3ccc(C#Cc4cccc(OC)c4)cc3)[C@H]2C1	-9.8*
CN1CCCCN2[C@H](CO)[C@@H](c3ccc(-c4ccccc4)cc3)[C@H]2C1	-0.23
N#C[C@@H]1[C@H](c2ccccc2-c2cccc(F)c2)[C@@H](CO)N1C(=O)NC1CCCCC1	-0.79
COc1ccccc1NC(=O)N1CC(=O)N2[C@H](C1)[C@H](c1ccc(C#CCC(C)C)cc1)[C@@H]2CO	1.8
CO[C@H]1CN(C)C(=O)c2cc(NC(=O)c3cnccn3)ccc2OC[C@H](C)NC[C@@H]1C	0.051
COc1cccc(C#Cc2ccc([C@@H]3[C@@H](CO)N4C(=O)CN(C(=O)c5ccncc5)C[C@H]34)cc2)c1	-1.5
COc1cccc(-c2ccc([C@@H]3[C@@H](CO)N4CCCCN(S(=O)(=O)c5cccs5)C[C@@H]34)cc2)c1	-3.2*
COc1ccccc1-c1ccc([C@H]2[C@H](CO)N3CCCCN(C(=O)NC4CCCC4)C[C@@H]23)cc1	-12*
C[C@@H]1CN([C@@H](C)CO)C(=O)c2cc(N(C)C)ccc2O[C@@H]1CN(C)Cc1ccc(Oc2ccccc2)cc1	-1.4
CCC(=O)N1CC2(CN(Cc3ccc(F)cc3)C2)c2c(n(C)c3cc(OC)ccc23)[C@@H]1CO	0.21
COc1ccccc1NC(=O)N1CC(=O)N2[C@H](CO)[C@@H](c3ccc(C#CCC(C)C)cc3)[C@H]2C1	0.81
